± gives the standard deviation of the averaged measurements.
Tests used:
Assay in all cases: cell viability (% of vehicle); higher = less cytotoxic
Conditions in all cases: 10 µM; 72 h
HCI01 = test system: HCI01 (cells of a triple-negative basal-like breast cancer xenograft)
HCI03 = test system: HCI03 (cells of an ER-positive luminal breast cancer xenograft)
HCI09 = test system: HCI09 (cells of a triple-negative luminal androgen receptor type breast cancer xenograft)
HCI11 = test system: HCI11 (cells of an ER-positive luminal breast cancer xenograft)
HCI13 = test system: HCI13 (cells of an ER-positive luminal breast cancer xenograft)
HCI16 = test system: HCI16 (cells of a triple-negative basal-like breast cancer xenograft)
UCD52 = test system: UCD52 (cells of a triple-negative basal-like breast cancer xenograft)
WHIM2 = test system: WHIM2 (cells of a triple-negative basal-like breast cancer xenograft)
WHIM30 = test system: WHIM30 (cells of a triple-negative basal-like breast cancer xenograft)
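Further: PDX cells carrying CMV promoter-driven luciferase, viability read as total photon flux per second by IVIS imaging following D-luciferin, vehicle control 0.1% DMSO.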

| SMILES | cell viability (HCI01) | cell viability (HCI03) | cell viability (HCI09) | cell viability (HCI11) | cell viability (HCI13) | cell viability (HCI16) | cell viability (UCD52) | cell viability (WHIM2) | cell viability (WHIM30) |
| --- | --- | --- | --- | --- | --- | --- | --- | --- | --- |
| CCCCCOC(=O)Nc1nc(=O)n(C2OC(C)C(O)C2O)cc1F (stereo not given) [Capecitabine] | 142 ± 26 | 114 | 139 ± 24 | 124 | 165 ± 25 | 120 | 112 ± 4 | 108 ± 6.9 | 162 ± 33 |
| CNC(=C[N+](=O)[O-])NCCSCc1ccc(CN(C)C)o1.Cl [Ranitidine] | 110 ± 5 | 125 | 112 ± 1.9 | 103 | 122 ± 6.4 | 122 | 89.9 ± 9.7 | 85.6 ± 2.9 | 113 ± 11 |
| Cc1nccn1CC1CCc2c(c3ccccc3n2C)C1=O.Cl (stereo not given) [Ondansetron HCl] | 126 ± 18 | 123 | 93.6 ± 9.8 | 111 | 96.7 ± 2.7 | 104 | 80.3 ± 1 | 83.9 ± 22 | 128 ± 9.2 |
| O=c1[nH]c(=O)n(C2CC(O)C(CO)O2)cc1F (stereo not given) [Floxuridine] | 122 ± 5.9 | 103 | 103 ± 20 | 131 | 84.4 ± 5.7 | 161 | 167 ± 12 | 105 ± 13 | 149 ± 34 |
| Nc1ccn(C2OC(CO)C(O)C2(F)F)c(=O)n1 (stereo not given) [Gemcitabine] | 70.3 ± 11 | 95.9 | 75.1 ± 9.5 | 112 | 118 ± 5.3 | 64.7 | 100.6 ± 0.62 | 78.9 ± 22 | 119 ± 12 |
| COc1cc(OC)c(C(=O)CCCN2CCCC2)c(OC)c1.Cl [Buflomedil HCl] | 95.4 ± 3.3 | 131 | 95.6 ± 15 | 94.4 | 86.6 ± 2.6 | 122 | 92.5 ± 16 | 117 ± 28 | 134 ± 2.4 |
| CCCCCCCCCCCCCCCCCCCCCCO [Docosanol (Abreua)] | 82.8 ± 2.5 | 93.4 | 82.5 ± 8 | 95.6 | 97.3 ± 27 | 84.5 | 76.5 ± 11 | 81.8 ± 19 | 102 ± 3 |
| CC(=O)Nc1ccc(O)cc1 [Acetaminophen] | 93.9 ± 24 | 101 | 98.4 ± 7.2 | 80.4 | 116 ± 14 | 126 | 102 ± 6.9 | 92.71 ± 0.48 | 97.4 ± 3.5 |
| CC(CCc1ccccc1)NCC(O)c1ccc(O)c(C(N)=O)c1.Cl (stereo not given) [Labetalol HCl] | 101 ± 12 | 106 | 95.8 ± 9.3 | 104 | 105 ± 7.3 | 112 | 85.7 ± 7 | 110 ± 15 | 111 ± 13 |
| COC1C(O)CC(=O)OC(C)CC=CC=CC(OC2CCC(N(C)C)C(C)O2)C(C)CC(CC=O)C1OC1OC(C)C(OC2CC(C)(O)C(O)C(C)O2)C(N(C)C)C1O (stereo not given) [Spiramycin] | 133 ± 7.7 | 125 | 110 ± 12 | 116 | 78.9 ± 20 | 138 | 94.4 ± 1.5 | 149 ± 30 | 123 ± 5.8 |
| Cl.NNc1nncc2ccccc12 [Hydralazine HCl] | 142 ± 22 | 131 | 113 ± 9.5 | 79.8 | 121 ± 7.1 | 180 | 162 ± 3.2 | 148 ± 5.5 | 151 ± 11 |
| COc1ccc(C2CNC(=O)C2)cc1OC1CCCC1 (stereo not given) [Rolipram] | 130 ± 5.1 | 140 | 85.8 ± 11 | 106 | 175 ± 38 | 112 | 102 ± 18 | 101 ± 13 | 123 ± 19 |
| Clc1ccc(CCC(Cn2ccnc2)Sc2c(Cl)cccc2Cl)cc1.O=[N+]([O-])O (stereo not given) [Butoconazole nitrate] | 67.2 ± 44 | 99.5 | 36.7 ± 9.7 | 143 | 39.6 ± 1.4 | 186 | 74.6 ± 3.6 | 53.8 ± 16 | 190 ± 7.9 |
| COc1cc2c(cc1O)CCC1C2CCC2(C)C(O)CCC12 (stereo not given) [2-Methoxyestradiol (2-MeOE2)] | 141 ± 8 | 110 | 94.8 ± 12 | 117 | 181 ± 10 | 121 | 95.1 ± 7.2 | 114 ± 7 | 150 ± 22 |
| CC1=NN(c2ccccc2)C(=O)C1 [Edaravone] | 80.8 ± 11 | 108 | 91.7 ± 13 | 100 | 99.37 ± 0.89 | 113 | 87.9 ± 16 | 83.1 ± 24 | 130 ± 10 |
| Cn1c(=O)cc(N2CCCC(N)C2)n(Cc2ccccc2C#N)c1=O (stereo not given) [Alogliptin (SYR-322)] | 118 ± 5.8 | 112 | 89.5 ± 8.9 | 112 | 115 ± 26 | 113 | 108.86 ± 0.059 | 114 ± 9.2 | 117 ± 6.7 |
| CCOc1nc2cccc(C(=O)O)c2n1Cc1ccc(-c2ccccc2-c2nc(=O)o[nH]2)cc1 [Azilsartan] | 79.7 ± 44 | 142 | 84.8 ± 13 | 92 | 99.8 ± 2.6 | 96.2 | 83.3 ± 7.1 | 97.9 ± 13 | 97.5 ± 2.2 |
| c1ccc2[nH]c(-c3cscn3)nc2c1 [Thiabendazole] | 148 ± 9.3 | 160 | 82.8 ± 82 | 162 | 162 ± 8.2 | 119 | 167 ± 15 | 120 ± 13 | 102.2 ± 0.2 |
| O=c1[nH]c(=O)n(C2CCCO2)cc1F (stereo not given) | 158 ± 9.9 | 110 | 109 ± 5.2 | 112 | 89.2 ± 7.7 | 143 | 116 ± 20 | 130 ± 13 | 130 ± 0.83 |
| O=C1CN(/N=C/c2ccc(-c3ccc([N+](=O)[O-])cc3)o2)C([O-])=N1.[Na+] [Dantrolene, sodium salt] | 98.7 ± 15 | 174 | 83.5 ± 7.8 | 99.1 | 105 ± 9.9 | 110 | 92.4 ± 4.7 | 104 ± 4 | 130 ± 7.4 |

| SMILES | cell viability (HCI01) | cell viability (HCI03) | cell viability (HCI09) | cell viability (HCI11) | cell viability (HCI13) | cell viability (HCI16) | cell viability (UCD52) | cell viability (WHIM2) | cell viability (WHIM30) |
| --- | --- | --- | --- | --- | --- | --- | --- | --- | --- |
| CC(=O)Nc1cccc(-n2c(=O)n(C3CC3)c(=O)c3c(Nc4ccc(I)cc4F)n(C)c(=O)c(C)c32)c1 | 103 ± 34 | 94 | 82.1 ± 34 | 98.3 | 110 ± 16 | 120 | 48 ± 14 | 74.2 ± 8.9 | 133 ± 24 |
| CN=C(NC#N)NCCSCc1nc[nH]c1C [Cimetidine] | 136 ± 22 | 124 | 93.85 ± 0.84 | 101 | 102 ± 16 | 115 | 88.1 ± 5.3 | 87.8 ± 19 | 120 ± 4.4 |
| O=C(O)C=CC(=O)O.OCCOCCN1CCN(C2=Nc3ccccc3Sc3ccccc32)CC1.OCCOCCN1CCN(C2=Nc3ccccc3Sc3ccccc32)CC1 [Quetiapine Fumarate] | 186 ± 14 | 91.6 | 81.6 ± 5.6 | 123 | 83 ± 0.84 | 163 | 78.8 ± 2 | 128 ± 7 | 154 ± 6.5 |
| CCC1OC(=O)C(C)C(OC2CC(C)(OC)C(O)C(C)O2)C(C)C(OC2OC(C)CC(N(C)C)C2O)C(C)(O)CC(C)C(=O)C(C)C(O)C1(C)O (stereo not given) [Erythromycin] | 106 ± 13 | 101 | 96.7 ± 12 | 92.7 | 77.2 ± 9.7 | 113 | 95 ± 17 | 118 ± 36 | 167.6 ± 0.38 |
| CNCC(O)C(O)C(O)C(O)CO (stereo not given) [Meglumine] | 80.2 ± 19 | 93.4 | 97.6 ± 1.5 | 74.4 | 142 ± 11 | 110 | 78.3 ± 1.6 | 85.9 ± 25 | 133 ± 5.2 |
| COc1cc2nc(N3CCN(C(=O)C4COc5ccccc5O4)CC3)nc(N)c2cc1OC.CS(=O)(=O)O (stereo not given) [Doxazosin Mesylate] | 116.9 ± 0.43 | 94.7 | 73.2 ± 34 | 83.3 | 103 ± 15 | 123 | 92.4 ± 14 | 62.6 ± 10 | 117 ± 13 |
| CS(=O)(=O)O.OC(CCN1CCCCC1)(c1ccccc1)c1ccccc1 [Pridinol Methanesulfonate] | 113 ± 3.7 | 104 | 124 ± 47 | 119 | 92.6 ± 12 | 112 | 86.1 ± 6.1 | 164 ± 89 | 129 ± 10 |
| c1coc(CNc2ncnc3nc[nH]c23)c1 [Kinetin] | 109 ± 4.5 | 123 | 103 ± 12 | 100 | 120 ± 7.4 | 86.8 | 102 ± 20 | 93.7 ± 4 | 121 ± 4.5 |
| CC(C(=O)O)c1ccc(C(=O)c2cccs2)cc1 (stereo not given) [Suprofen] | 116 ± 29 | 133 | 97.9 ± 4 | 69.5 | 114 ± 7.9 | 125 | 102.3 ± 0.22 | 107 ± 3.9 | 100 ± 15 |
| CC(C(=O)O)c1ccc2c(c1)Cc1cccnc1O2 (stereo not given) [Pranoprofen] | 113 ± 13 | 128 | 93.6 ± 16 | 78.6 | 123 ± 16 | 125 | 98.8 ± 19 | 110 ± 3.3 | 111 ± 22 |
| Brc1c(NC2=NCCN2)ccc2nccnc12.O=C(O)C(O)C(O)C(=O)O [Brimonidine Tartrate] | 123 ± 9.2 | 125 | 78 ± 4.6 | 89.9 | 88.5 ± 4.5 | 124 | 90.8 ± 10 | 125 ± 25 | 98.4 ± 1.3 |
| NC(=O)C1CCCc2c1[nH]c1ccc(Cl)cc21 (stereo not given) | 145 ± 13 | 182 | 102 ± 2.3 | 128 | 148 ± 9 | 121 | 128 ± 12 | 141 ± 7.4 | 161 ± 24 |
| CC(=O)N=c1sc(S(N)(=O)=O)nn1C [Methazolamide] | 103 ± 7.7 | 114 | 92.5 ± 21 | 119 | 119 ± 9.3 | 122 | 93.9 ± 16 | 94.6 ± 3.6 | 97.7 ± 1.2 |
| O=C(O)CCNC(=O)c1ccccc1 [Betamipron] | 121 ± 22 | 105 | 87.5 ± 28 | 98.2 | 69.8 ± 10 | 98.9 | 99.9 ± 9.4 | 101 ± 11 | 108 ± 4.5 |
| Nc1nc(=O)c2c(CCc3ccc(C(=O)NC(CCC(=O)O)C(=O)O)cc3)c[nH]c2[nH]1.O.[Na+] (stereo not given) [Pemetrexed disodium hemipenta hydrate] | 97.24 ± 0.52 | 95.8 | 93.8 ± 24 | 91.3 | 90 ± 7.8 | 69.3 | 95.4 ± 1.8 | 90.47 ± 0.25 | 119 ± 36 |
| N#CC(c1ccc(Cl)cc1)c1c(Cl)cc(-n2ncc(=O)[nH]c2=O)cc1Cl (stereo not given) [Diclazuril] | 98.7 ± 32 | 119 | 64 ± 57 | 95.3 | 59.1 ± 10 | 123 | 96.3 ± 31 | 115 ± 19 | 161 ± 11 |
| Nc1ccn(C2OC(CO)C(O)C2O)c(=O)n1 (stereo not given) [Cytidine] | 101 ± 36 | 131 | 98.9 ± 9.3 | 105 | 87.1 ± 7 | 122 | 92.5 ± 19 | 108 ± 18 | 146 ± 29 |
| CC(CN1CC(=O)NC(=O)C1)N1CC(=O)NC(=O)C1 (stereo not given) [Dexrazoxane] | 83 ± 6.2 | 148 | 102 ± 20 | 92.4 | 110 ± 13 | 103 | 100.8 ± 0.77 | 75.7 ± 5.5 | 131.05 ± 0.028 |
| C=C[C@@H]1C[N@@]2CC[C@H]1C[C@@H]2[C@H](O)c1ccnc2ccc(OC)cc12 [Quinidine] | 89 ± 10 | 135 | 102 ± 20 | 102 | 122 ± 8.8 | 123 | 97.9 ± 2.7 | 101 ± 11 | 101 ± 6.2 |
| CCOC(=O)c1ccc(N)cc1 [Benzocaine] | 144 ± 13 | 87.2 | 115 ± 14 | 117 | 79.8 ± 1.6 | 134 | 117 ± 8.3 | 142 ± 12 | 140 ± 10 |

Source: the supplement of paper PMC6992640
